Data on 1 molecule can be found in ChEMBL document CHEMBL2218924, “A broad activity screen in support of a chemogenomic map for kinase signalling research and drug discovery” (Biochem J, 2013).

Assay [1] has as its target T1, Serine/threonine-protein kinase TBK1 (Homo sapiens) (UniProt Q9UHD2).
T1 sequence (whole entry): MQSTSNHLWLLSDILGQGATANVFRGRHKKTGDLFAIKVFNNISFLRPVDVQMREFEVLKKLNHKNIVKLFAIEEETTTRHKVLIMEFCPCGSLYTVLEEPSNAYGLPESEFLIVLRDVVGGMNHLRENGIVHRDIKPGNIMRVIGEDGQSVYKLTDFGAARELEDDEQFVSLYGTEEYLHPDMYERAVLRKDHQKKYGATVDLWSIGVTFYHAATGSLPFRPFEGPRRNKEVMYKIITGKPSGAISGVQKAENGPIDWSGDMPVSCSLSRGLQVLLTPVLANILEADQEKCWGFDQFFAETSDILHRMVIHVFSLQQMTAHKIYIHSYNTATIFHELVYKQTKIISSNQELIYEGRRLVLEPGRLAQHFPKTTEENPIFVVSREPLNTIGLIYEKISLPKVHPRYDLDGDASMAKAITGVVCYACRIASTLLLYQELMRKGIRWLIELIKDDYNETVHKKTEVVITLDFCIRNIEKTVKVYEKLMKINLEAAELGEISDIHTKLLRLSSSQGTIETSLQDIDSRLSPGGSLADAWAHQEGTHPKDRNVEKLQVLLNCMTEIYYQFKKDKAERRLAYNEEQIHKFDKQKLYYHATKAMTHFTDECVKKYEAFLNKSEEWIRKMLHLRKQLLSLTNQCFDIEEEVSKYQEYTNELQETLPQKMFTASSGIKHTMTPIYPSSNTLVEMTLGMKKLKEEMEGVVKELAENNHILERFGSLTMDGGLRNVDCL
The following applies: at 10 µM.

Assay [2] deals with T2, TGF-beta receptor type-1 (Homo sapiens) (UniProt P36897).
T2 sequence (whole entry): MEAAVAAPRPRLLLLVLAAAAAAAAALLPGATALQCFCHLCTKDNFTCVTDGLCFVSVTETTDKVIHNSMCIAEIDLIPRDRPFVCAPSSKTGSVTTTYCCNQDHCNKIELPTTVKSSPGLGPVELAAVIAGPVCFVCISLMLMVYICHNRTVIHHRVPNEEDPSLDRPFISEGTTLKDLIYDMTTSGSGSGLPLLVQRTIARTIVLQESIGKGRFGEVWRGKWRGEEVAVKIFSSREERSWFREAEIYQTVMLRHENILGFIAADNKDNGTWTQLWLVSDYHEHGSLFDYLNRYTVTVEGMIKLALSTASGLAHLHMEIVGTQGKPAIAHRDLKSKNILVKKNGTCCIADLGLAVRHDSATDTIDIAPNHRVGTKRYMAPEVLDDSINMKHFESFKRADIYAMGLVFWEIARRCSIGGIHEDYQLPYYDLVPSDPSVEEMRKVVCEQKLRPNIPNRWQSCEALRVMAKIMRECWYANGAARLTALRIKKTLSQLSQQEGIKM
The following applies: at 1 µM.

Assay [3] has as its target T2, TGF-beta receptor type-1 (Homo sapiens). The following applies: at 10 µM.
The target in assay [4] is Insulin-like growth factor 1 receptor (Homo sapiens) (UniProt P08069). The following applies: at 1 µM.
Assay [5] has the same target. The following applies: at 10 µM.
The target of assay [6] is T3, Inhibitor of nuclear factor kappa-B kinase subunit alpha (Homo sapiens) (UniProt O15111).
T3 sequence (whole entry): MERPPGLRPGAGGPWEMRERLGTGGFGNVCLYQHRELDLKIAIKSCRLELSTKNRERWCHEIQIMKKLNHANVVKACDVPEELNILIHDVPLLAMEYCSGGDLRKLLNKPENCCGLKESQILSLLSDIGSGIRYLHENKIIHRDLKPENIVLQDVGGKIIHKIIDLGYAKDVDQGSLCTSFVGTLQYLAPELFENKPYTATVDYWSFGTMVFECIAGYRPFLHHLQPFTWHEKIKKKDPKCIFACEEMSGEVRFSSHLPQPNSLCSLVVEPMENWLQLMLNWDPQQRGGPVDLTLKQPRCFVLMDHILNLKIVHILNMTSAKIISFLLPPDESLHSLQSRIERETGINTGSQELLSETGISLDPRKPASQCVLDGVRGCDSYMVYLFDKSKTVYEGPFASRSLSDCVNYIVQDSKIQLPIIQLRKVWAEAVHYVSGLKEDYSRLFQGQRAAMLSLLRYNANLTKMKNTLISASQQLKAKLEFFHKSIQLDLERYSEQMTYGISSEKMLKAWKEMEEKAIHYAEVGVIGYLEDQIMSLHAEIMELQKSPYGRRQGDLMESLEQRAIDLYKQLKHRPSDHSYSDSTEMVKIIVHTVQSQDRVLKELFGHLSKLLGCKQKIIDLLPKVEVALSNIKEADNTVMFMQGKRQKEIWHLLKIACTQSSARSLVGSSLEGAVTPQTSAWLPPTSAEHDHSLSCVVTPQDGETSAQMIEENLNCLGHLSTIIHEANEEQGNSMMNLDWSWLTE
The following applies: at 1 µM.

Assay [7] concerns the target T3, Inhibitor of nuclear factor kappa-B kinase subunit alpha (Homo sapiens). The following applies: at 10 µM.
Assay [8] deals with T4, Inhibitor of nuclear factor kappa-B kinase subunit beta (Homo sapiens) (UniProt O14920).
T4 sequence (whole entry): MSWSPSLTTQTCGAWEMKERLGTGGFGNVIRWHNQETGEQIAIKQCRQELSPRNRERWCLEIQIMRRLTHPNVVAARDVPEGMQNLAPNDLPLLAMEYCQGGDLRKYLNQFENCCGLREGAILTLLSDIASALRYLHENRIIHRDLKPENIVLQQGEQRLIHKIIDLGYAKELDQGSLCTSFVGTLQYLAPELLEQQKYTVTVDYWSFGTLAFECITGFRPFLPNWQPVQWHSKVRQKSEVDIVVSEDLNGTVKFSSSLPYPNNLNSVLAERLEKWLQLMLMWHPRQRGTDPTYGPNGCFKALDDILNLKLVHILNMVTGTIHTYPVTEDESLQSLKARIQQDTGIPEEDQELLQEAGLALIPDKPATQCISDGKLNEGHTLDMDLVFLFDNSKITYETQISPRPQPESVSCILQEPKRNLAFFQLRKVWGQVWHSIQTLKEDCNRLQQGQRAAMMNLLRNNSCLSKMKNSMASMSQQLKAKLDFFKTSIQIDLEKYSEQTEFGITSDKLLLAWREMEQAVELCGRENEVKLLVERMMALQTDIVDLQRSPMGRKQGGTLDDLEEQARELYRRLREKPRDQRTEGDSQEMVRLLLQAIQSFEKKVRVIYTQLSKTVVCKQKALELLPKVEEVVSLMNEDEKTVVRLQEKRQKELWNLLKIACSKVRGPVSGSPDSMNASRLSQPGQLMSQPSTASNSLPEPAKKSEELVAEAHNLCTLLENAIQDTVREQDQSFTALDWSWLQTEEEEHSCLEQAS
The following applies: at 1 µM.

In assay [9] the target is T4, Inhibitor of nuclear factor kappa-B kinase subunit beta (Homo sapiens). The following applies: at 10 µM.
The target in assay [10] is Insulin receptor (Homo sapiens) (UniProt P06213). The following applies: at 1 µM.
Chain of Insulin receptor (Homo sapiens) (P06213 28-758 limits assumed): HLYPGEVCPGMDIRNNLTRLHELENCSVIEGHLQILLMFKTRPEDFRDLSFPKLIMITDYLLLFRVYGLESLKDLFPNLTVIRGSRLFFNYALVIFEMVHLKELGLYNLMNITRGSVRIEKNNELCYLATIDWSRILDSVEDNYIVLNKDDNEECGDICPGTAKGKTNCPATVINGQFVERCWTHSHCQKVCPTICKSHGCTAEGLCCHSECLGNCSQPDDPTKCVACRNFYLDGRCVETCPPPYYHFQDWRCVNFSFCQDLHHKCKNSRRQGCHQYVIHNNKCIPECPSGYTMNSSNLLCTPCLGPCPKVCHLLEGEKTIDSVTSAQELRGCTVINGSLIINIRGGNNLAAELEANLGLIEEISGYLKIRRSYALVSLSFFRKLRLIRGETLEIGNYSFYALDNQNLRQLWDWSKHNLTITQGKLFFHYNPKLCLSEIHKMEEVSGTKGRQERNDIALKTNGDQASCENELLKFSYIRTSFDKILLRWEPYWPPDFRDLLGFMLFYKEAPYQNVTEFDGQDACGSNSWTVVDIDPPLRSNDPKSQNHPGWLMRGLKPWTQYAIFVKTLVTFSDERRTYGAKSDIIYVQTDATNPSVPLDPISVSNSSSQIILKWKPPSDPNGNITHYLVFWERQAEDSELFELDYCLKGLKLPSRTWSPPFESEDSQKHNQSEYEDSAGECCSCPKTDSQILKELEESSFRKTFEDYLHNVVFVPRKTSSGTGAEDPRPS
Chain of Insulin receptor (Homo sapiens) (P06213 763-1382 limits assumed): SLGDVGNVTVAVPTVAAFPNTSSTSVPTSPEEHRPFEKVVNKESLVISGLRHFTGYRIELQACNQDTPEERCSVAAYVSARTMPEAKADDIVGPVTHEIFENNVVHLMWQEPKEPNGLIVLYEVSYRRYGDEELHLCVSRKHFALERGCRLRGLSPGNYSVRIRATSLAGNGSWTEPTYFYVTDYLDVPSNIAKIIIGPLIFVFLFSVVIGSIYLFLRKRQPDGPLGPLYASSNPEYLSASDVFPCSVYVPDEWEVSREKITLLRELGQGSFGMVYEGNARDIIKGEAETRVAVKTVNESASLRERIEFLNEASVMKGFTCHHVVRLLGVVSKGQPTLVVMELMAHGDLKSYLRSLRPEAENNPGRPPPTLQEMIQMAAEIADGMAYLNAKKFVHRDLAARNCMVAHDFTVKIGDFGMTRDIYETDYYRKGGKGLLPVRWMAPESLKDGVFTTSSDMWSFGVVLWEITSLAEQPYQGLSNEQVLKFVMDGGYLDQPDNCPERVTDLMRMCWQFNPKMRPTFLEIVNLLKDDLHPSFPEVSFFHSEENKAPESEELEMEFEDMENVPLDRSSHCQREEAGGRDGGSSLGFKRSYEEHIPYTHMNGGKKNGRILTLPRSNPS

Chain of Insulin-like growth factor 1 receptor (Homo sapiens) (P08069 31-736 limits assumed): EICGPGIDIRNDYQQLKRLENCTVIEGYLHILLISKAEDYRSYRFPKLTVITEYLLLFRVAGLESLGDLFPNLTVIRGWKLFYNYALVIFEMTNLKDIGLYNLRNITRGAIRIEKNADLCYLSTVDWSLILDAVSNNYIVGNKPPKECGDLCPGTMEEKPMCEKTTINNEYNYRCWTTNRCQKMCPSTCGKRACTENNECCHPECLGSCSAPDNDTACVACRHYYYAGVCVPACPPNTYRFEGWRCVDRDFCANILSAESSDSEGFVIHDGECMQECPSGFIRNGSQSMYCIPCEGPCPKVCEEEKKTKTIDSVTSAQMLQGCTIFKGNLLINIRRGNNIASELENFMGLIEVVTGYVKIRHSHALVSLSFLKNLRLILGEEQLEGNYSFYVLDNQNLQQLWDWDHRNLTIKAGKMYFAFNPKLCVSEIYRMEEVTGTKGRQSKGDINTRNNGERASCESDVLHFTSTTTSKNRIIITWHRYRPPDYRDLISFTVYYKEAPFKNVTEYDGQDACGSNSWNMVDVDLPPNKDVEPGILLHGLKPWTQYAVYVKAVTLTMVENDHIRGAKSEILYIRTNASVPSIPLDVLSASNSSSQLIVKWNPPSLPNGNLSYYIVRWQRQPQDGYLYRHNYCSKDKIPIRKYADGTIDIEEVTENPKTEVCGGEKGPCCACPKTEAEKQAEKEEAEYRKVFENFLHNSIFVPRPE
Chain of Insulin-like growth factor 1 receptor (Homo sapiens) (P08069 741-1367 limits assumed): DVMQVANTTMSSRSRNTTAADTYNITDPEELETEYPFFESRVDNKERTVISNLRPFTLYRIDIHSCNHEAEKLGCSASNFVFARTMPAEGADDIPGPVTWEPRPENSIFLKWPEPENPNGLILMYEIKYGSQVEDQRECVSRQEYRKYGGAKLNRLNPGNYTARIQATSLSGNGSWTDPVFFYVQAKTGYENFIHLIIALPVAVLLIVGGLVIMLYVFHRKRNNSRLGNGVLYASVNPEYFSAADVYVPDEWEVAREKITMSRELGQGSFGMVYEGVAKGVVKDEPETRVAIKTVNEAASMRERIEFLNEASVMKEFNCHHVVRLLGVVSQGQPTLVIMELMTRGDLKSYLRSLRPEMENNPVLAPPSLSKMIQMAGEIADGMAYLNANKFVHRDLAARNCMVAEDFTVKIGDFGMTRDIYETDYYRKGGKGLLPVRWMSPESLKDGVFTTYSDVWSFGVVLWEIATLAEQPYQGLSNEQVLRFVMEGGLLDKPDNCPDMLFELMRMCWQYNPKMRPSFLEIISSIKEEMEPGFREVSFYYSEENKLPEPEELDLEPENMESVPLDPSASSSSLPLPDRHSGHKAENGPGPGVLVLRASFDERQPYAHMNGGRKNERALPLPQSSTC

As a reminder, the residual activity is the signal under treatment as a percentage of the control signal. Take `Cc1nc(-c2ccccc2)c(-c2ccncc2)o1`: the residual activity stood at 88% in assay [1]; 116% in assay [2]; 100% in assay [3]; 107% in assay [4]; 116% in assay [5]; 109% in assay [6]. Besides, the residual activity in [7] turned out to be 101%; in assay [8], 109%; in assay [9], 82%; in [10] it was 117%.
